For 8 compounds, cell number and H1.0 immunofluorescence intensity results are on record in the supplement of paper PMC7156485.

Holding throughout (conditions): concentration: 10 µM; 24 h
The test system of experiment [1] is HCC1569. Kind of experiment: cell number relative to DMSO (% of DMSO); higher = more cells (less growth inhibition / toxicity). The procedure, abridged: (§1)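 Cells were seeded at 800 per well in 384-well plates with RPMI containing 10% FBS; both HCC1569 and TDF lines were used. Compounds were added at 10 µM for 24 h at 37 °C, in triplicate, before fixation in 3.7% formaldehyde and staining with a rabbit anti-H1.0 antibody, an AlexaFluor 647 secondary and DAPI. H1.0 nuclear intensity or cell number is reported as percent of the plate control using the median of replicates, and HCC1569 values were smoothed for positional effects.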

For experiment [2], the system named is TDF. The description is as above. The method, boiled down:
as §1

The test system of experiment [3] is TDF. The experiment can be described thus: H1.0 immunofluorescence intensity relative to DMSO (% of DMSO); higher = stronger H1.0 induction, active = 120 or more. The method, boiled down:
as §1

For experiment [4], the system named is HCC1569. The experiment can be described thus: H1.0 immunofluorescence intensity relative to DMSO (% of DMSO); higher = stronger H1.0 induction, active = 140 or more. The procedure, abridged:
as §1
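For H1.0 immunofluorescence intensity relative to DMSO in this document: TDF is a line of transformed human dermal fibroblasts of mesenchymal origin.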
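For cell number relative to DMSO in this document: TDF denotes transformed human dermal fibroblasts of mesenchymal origin.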

Consider `CC(CN1CCC(Cc2ccccc2)CC1)C(O)c1ccc(O)cc1.Cl` (configuration not stated) [Ro 25-6981 hydrochloride], for which the cell number with HCC1569 [1] turned out to be 105; in the experiment on TDF [2], 101. Moreover, the figures for the H1.0 immunofluorescence intensity in the experiment with TDF [3] and in the experiment on HCC1569 [4] were 86.4 (inactive) and 96.6 (inactive), respectively.

Regarding `COC(=O)C1C(O)CCC2CN3CCc4c([nH]c5ccccc45)C3CC21.Cl` (configuration not stated) [Rauwolscine], the cell number in the experiment on HCC1569 [1] is 103; in the experiment on TDF [2] it was 99.5. In addition, the H1.0 immunofluorescence intensity in the experiment with TDF [3] is 95.5 (inactive); with HCC1569 [4], 95.6 (inactive).

`CCN(CC)CCOC(=O)c1ccc(N)cc1.Cl` [Procaine hydrochloride]: the cell number was found to be 105 in the experiment with HCC1569 [1] and 100 in the experiment with TDF [2]. For the same compound, the H1.0 immunofluorescence intensity was 91.3 (inactive) with TDF [3] and 97.8 (inactive) in the experiment on HCC1569 [4].

Turning to `Cc1cn(-c2cc(NC(=O)c3ccc(C)c(Nc4nccc(-c5cccnc5)n4)c3)cc(C(F)(F)F)c2)cn1` [Nilotinib], the cell number worked out at 100 in the experiment on HCC1569 [1] and 73.5 in the experiment with TDF [2]. The H1.0 immunofluorescence intensity with TDF [3] is 101 (inactive); in the experiment on HCC1569 [4], 94.2 (inactive).

Consider `CC(C)NCC(O)COc1ccc(CC(N)=O)cc1` (racemic), for which the cell number came out at 109 in the experiment on HCC1569 [1] and 101 in the experiment with TDF [2]. Also, the results for the H1.0 immunofluorescence intensity in the experiment with TDF [3] and in the experiment on HCC1569 [4] were 93.8 (inactive) and 88.2 (inactive), respectively.

On to `Cc1cnc(Nc2ccc(N3CCN(C)CC3)cc2)nc1Nc1cccc(S(=O)(=O)NC(C)(C)C)c1`, for which the cell number with HCC1569 [1] was 31.4; in the experiment on TDF [2] it was 98.6. Also, the H1.0 immunofluorescence intensity with TDF [3] was 97.9 (inactive); with HCC1569 [4] it was 174 (active).

Consider `N#CC(=C(N)Sc1ccc(N)cc1)c1ccccc1C(F)(F)F`, for which the cell number with HCC1569 [1] worked out at 102; in the experiment with TDF [2], 115. Besides, the figures for the H1.0 immunofluorescence intensity with TDF [3] and in the experiment on HCC1569 [4] were 90.6 (inactive) and 126 (inactive), respectively.

For `CCCCCC=CCC=CC=CC=CC(SCC(NC(=O)CCC(N)C(=O)O)C(=O)NCC(=O)O)C(O)CCCC(=O)O` (configuration not stated) [Leukotriene C4], the cell number in the experiment with HCC1569 [1] turned out to be 99.8; with TDF [2] it was 92.2. For the same compound, the H1.0 immunofluorescence intensity was 90.1 (inactive) in the experiment on TDF [3] and 105 (inactive) in the experiment with HCC1569 [4].
